Out of some 91,000 compounds screened, about 290 (0.32%) were called active. About 7% were inconclusive and are not listed. What follows is part of a selection rich in actives, with near analogues and random picks from the rest. Unmarked numbers belong to inactive results. Calls come from the whole dose curve; as a rule, active = well fitted inhibition curve with a large enough effect; inconclusive = small, poorly fitted or top-dose-only effect; inactive = no such curve, though single readings can be large or run the other way.
target: Single-stranded DNA cytosine deaminase (Homo sapiens) (UniProt Q9GZX7); test: Primary qHTS assay for inhibitors of Activation Induced Cytidine Deaminase (AID): AID signal; conditions: AID deamination FRET fluorescence, UDG-coupled, 4 h; series mostly up to 115 µM; activity change, negative = inhibition: at the top concentration; note: nearly all actives have a fitted effect of over 25% in size
Excerpt: Assay Provider (PI) Patricia Gearhart Ph.D.
National Institute on Aging
National Institute of Health (NIH), Bethesda, MD
Assay Provider (PI) Rahul Kohli Ph.D.
Perelman School of Medicine
University of Pennsylvania, Philadelphia, PA
Activation-Induced Deaminase (AID) is a cytosine deaminase which converts cytosine into uracil within stretches of ssDNA. The presence of uracil in DNA initiates a cascade of mutagenic DNA repair to introduce point mutations and DNA double strand breaks. Specific targeting of AID to the immunoglobulin heavy chain loci (Igh) promotes mutagenesis in the antibody variable region for somatic hypermutation (SHM) or switch regions leading to class switch recombination (CSR). However, AID also plays a role in accumulating unnecessary mutations across the genome. Mis-targeting of AID results in the initiation of tumor development and leads to greater drug resistance among cancer cells when continually expressed. To identify an AID inhibitor, a small molecule library will be screened in collaboration with NCATS core facility at NIH. To confirm biological function, inhibitors will be examined in an in vitro murine B-cell activation assay and subsequent secondary validation screens. Top molecules will be further screened to identify inhibitory efficacy against a wild type primary splenocytes assay. Using these approaches, we hope to identify a small molecule with great efficacy and low toxicity for use as a molecular probe to further characterize AID's intricacies, or even as a therapeutic.
A FRET based analysis of cytosine deamination, was developed to identify potential inhibitors of AID catalytic activity. This screen has two signal output, Read 1 evaluates the AID inhibition response. The second readout (Read 2) evaluates UDG response and is uses as a counterscreen to exclude false positive inhibitors. Inhibition in AID and inactivity in the UDG signal is the desired outcome for this assay.
SEQUENCE No. (e.g., 1, 2, 3, etc.); […] (e.g., Cells, Incubation, Reagent, etc.); VALUE; DESCRIPTION
1a; Reagent; 3 uL; [4/3x] 1 uM AID/2.67 U/mL UDG
1b; Reagent; 3 uL; 2 U/mL UDG
1c; Reagent; 3 uL; 1 uM AID
2a; Compound; 46 nL; Follow-up plates (0.64 uM - 10 mM)
2b; Control; 46 nL; ATA ([…] - 10 mM)
3; Time; 10 min; incubation at room temperature
5; Time; 4 hr; incubation at room temperature
6; Reagent; 4 uL; [2x] 250 mM NaOH
7; Time; 15 sec; centrifuge at 1000 rpm
8; Time; 30 min; incubation at room temperature
9a; Detection; fluorescence (Read 1: AID); EnVision (PerkinElmer) plate reader, 540 excitation and 590 emission filters
9b; Detection; fluorescence (Read 2: UDG); EnVision (PerkinElmer) plate reader, 560 excitation and 665 emission filters
NOTES (numbers refer to sequence above)
1a; Reagents were dispensed in a medium-binding black solid-bottom Greiner plates (789176F) using a BioRptr liquid dispenser. Dispense 3 uL of [4/3x] 1 uM AID (provided by Kohli lab) and [4/3x] 2 U/mL UDG (NEB M0280L) into columns 1, 2, 5 to 48.
1b; Dispense 3 uL of [4/3x] 2 U/mL UDG into column 3.
1c; Dispense 3 uL of [4/3x] 1 uM AID into column 4.
2a; Compound (7-points [uM] (0.64; 3.2; 16; 80; 400; 2,000; 10,000; 20,000) double pin-transferred (Dip Factor = 2) using the Kalypsys (Wako USA) pintool equipped with a 1536 pinhead for a final concentration range of 7.32 nM - 114 uM.
2b; 10 mM Aurintricarboxylic Acid (Sigma A1895) (ATA, 8-point, n = 2, 1:2.5 dilution in column 2) double pin-transferred (Dip Factor = 2) using the Kalypsys (Wako USA) pintool equipped with a 1536 pinhead for a [final] range of 186 nM - 114 uM.
3; Room temperature incubation.
4; Dispense 1 uL of substrate mixture from the Kohli lab [4x] […] DJC20 and [4x] 250 nM DJC23 into columns 1 to 48 .
5; Room temperature incubation.
6; Dispense 4 uL of substrate mixture [2x] 250 mM NaOH into columns 1 to 48.
7; Centrifugation step to remove bubbles.
8; Room temperature incubation
9a; Fluorescence signal (column label AID) was read using the EnVision plate reader. […]
% is set by controls: 0 for no effect and ±100 for the full control effect; potency is the fitted concentration of half-maximal effect.

Chain of Single-stranded DNA cytosine deaminase (Homo sapiens) (Q9GZX7 whole entry, looked up): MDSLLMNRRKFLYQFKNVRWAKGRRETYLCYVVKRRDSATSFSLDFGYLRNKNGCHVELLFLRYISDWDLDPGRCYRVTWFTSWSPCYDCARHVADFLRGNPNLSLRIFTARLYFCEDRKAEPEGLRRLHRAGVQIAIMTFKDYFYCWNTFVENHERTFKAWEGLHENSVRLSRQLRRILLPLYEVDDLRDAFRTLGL

SMILES | activity change, negative = inhibition [%] | Potency
Cc1ccn2c(F)c(C(F)(F)F)nc2c1 | -2.88 | –
C=CCn1c(SCC(=O)Nc2ccccc2)nc2c1c(=O)n(C)c(=O)n2C | -4.76 | –
CCCCn1c(CNC(=O)C23CC4CC(CC(C4)C2)C3)nnc1SCC(=O)Nc1ccc(C)cc1 | – | 44.7 µM (active)
Cc1cc(C(C)(C)C)cc(C)c1CS(=O)Cc1ccc(F)cc1 (centres undefined) | -27.6 | –
CCCCOc1ccc(C(=O)N2CC(=O)Nc3ccc(Br)cc3C2c2ccc(F)cc2)cc1 (centres undefined) | – | 35.5 µM (active)
N#C/C(=C/c1cccc([N+](=O)[O-])c1)c1ccc(C(F)(F)F)cn1 | -16.6 | –
Cc1ccccc1NC(=O)c1cc2c(=O)n3cccc(C)c3nc2n1Cc1ccccc1 | -5.68 | –
O=C(Nc1ccc(C(F)(F)C(F)(F)C(F)(F)F)oc1=O)c1ccccc1 | -2.06 | –
Cc1ccc(CNC(=O)c2scnc2C)cn1 | -0.773 | –
CCn1c(CNC(=O)C23CC4CC(CC(C4)C2)C3)nnc1SCC(=O)Nc1ccc(OC)cc1 | -13.2 | –
O=C(CCCOC(=O)c1cc(Cl)ccc1[N+](=O)[O-])c1ccc(Br)cc1 | 0.291 | –
COC(=O)c1ccc(C(=O)OC(C)C(=O)C23CC4CC(CC(C4)C2)C3)cc1 (centres undefined) | -5.4 | –
O=C(/C=C/c1ccc(OCc2ccccc2)cc1)c1cccnc1 | -9.09 | –
COc1ccccc1CN1CCC(CNC(=O)c2cnn(-c3ccccc3Cl)c2C2CCN(C(=O)OC(C)(C)C)CC2)CC1 | – | 44.7 µM (active)
CN(Cc1c(F)cccc1Cl)C(=O)c1ccc(NS(C)(=O)=O)cc1 | -4.28 | –
C=CCNCc1ccc(CC)cc1 | -3.27 | –
CC(C)c1ccc(Cn2c(COc3ccccc3)nc3ccccc32)cc1 | -27.4 | –
Cc1cc(O)c2c(C)c(CC(=O)Nc3nc4ccccc4[nH]3)c(=O)oc2c1 | 1.17 | –
CCCCn1nc(C(=O)Nc2cccc(C(=O)NC3CC3)c2)c2ccccc2c1=O | 0.862 | –
CCCn1c2ccccc2c2cnn(CC(=O)NCCCOC(C)C)c(=O)c21 | 7.63 | –
CN(CCOC(=O)c1cccs1)Cc1ccccc1 | -1.32 | –
O=C(NC(CCCc1ccccc1)c1ccccc1)c1ccc[n+]([O-])c1 (centres undefined) | -7.86 | –
CC(C)NC(=O)C1CCC(Cn2c(=O)c3sccc3n(Cc3ccc(F)cc3)c2=O)CC1 (centres undefined) | -4.59 | –
Cc1cn[nH]c1C#N | 4.84 | –
COc1ccc(NC(=O)Cn2cc(C(=O)c3ccncc3)c(=O)c3cc(C)ccc32)cc1Cl | 20.6 | –
CCN(C)Cc1cccc(CNC(=O)NC2CC2)c1 | -3.88 | –
CCOc1ccc(C(=O)Nc2ccc3nc4c(c(Nc5ccccc5OC)c3c2)CCCC4)cc1 | -3.06 | –

SMILES | activity change, negative = inhibition [%] | Potency
CCCn1c2ccccc2c2cnn(CC(=O)N(CC)c3cc(C)ccc3C)c(=O)c21 | – | 35.5 µM (active)
CCN(CC)C(=S)SC(C(N)=O)c1ccccc1 (centres undefined) | -2.39 | –
O=[N+]([O-])c1ccc2nc(Cl)ccc2c1 | 20 | –
CCn1c(SCC(=O)N2CCc3ccccc32)nnc1C(C)NC(=O)c1ccccc1F (centres undefined) | -8.1 | –
CCOC(=O)C1=C(CN(CCOC)Cc2ccco2)NC(=O)NC1c1cccc(OC)c1OC (centres undefined) | -4.9 | –
COc1cc(C(=O)Oc2ccc(C(C)=O)cc2)ccc1C | 11.9 | –
COc1ccc(OC)c(-n2cnc3c2NC(=O)CC3c2ccsc2)c1 (centres undefined) | 24.8 | –
O=C(Nc1ccc(Br)cc1)C(c1ccccc1)C1CCCC1 (centres undefined) | 1.06 | –
Cc1ccc(C)c(C(C)NC(=S)NCc2ccc(Cl)cc2)c1 (centres undefined) | -11.9 | –
Cc1ccc(-c2cc3ccccc3n2C)cc1 | 39.1 | –
Cn1c(=O)n(Cc2ccccc2)c(=O)c2c1nc(NCc1ccccc1)n2Cc1ccccc1 | -8.97 | –
C=CCn1c(NCCCOCC)nc2c1c(=O)[nH]c(=O)n2C | -13.2 | –
CC(=O)c1c(C)[nH]c(C(=O)C(C)SCc2ccc(Cl)cc2)c1C (centres undefined) | -4.65 | –
COc1ccc(-c2cc3c(=O)n(CC(=O)NCc4cccc(Br)c4)ncn3n2)cc1 | -2.07 | –
CN(Cc1cccc(C(F)(F)F)c1)C1CCN(C(=O)c2cncc(Br)c2)CC1 | 4.19 | –
C[N+](C)(CCCCCC[N+](C)(C)CCCN1C(=O)c2cccc3cccc(c23)C1=O)CCCN1C(=O)c2cccc3cccc(c23)C1=O | – | 4.47 µM (active)
CC(=O)N1CCC(C(=O)Nc2ccc(Br)cc2)CC1 | -1.32 | –
O=Cc1cccc(Br)c1O | -2.6 | –
COc1ccc(CNC(=O)/C=C/c2ccc(C)cc2)cc1 | -7.12 | –
CCCCn1c(N2CCN(CCc3ccccc3)CC2)nc2c1c(=O)[nH]c(=O)n2C | -4.37 | –
Cc1cc(Nc2ccccc2)n2nc(Cc3ccc(Cl)cc3)nc2n1 | -19.8 | –
Cc1ccc(CC(=O)NC2(C)CCCc3ccccc32)cc1 (centres undefined) | 0.195 | –
COc1ccc(CCC(=O)NCc2ccc3c(c2)CCN3C(=O)c2ccc(F)cc2)cc1 | -16.6 | –
CCOC(=O)c1ccc(NC(=O)CCn2cnnn2)cc1 | 0.636 | –
N#Cc1c(SCC(=O)N2CCCC2)nc(N2CCOCC2)c2c1CCCC2 | -14.6 | –
NC(=O)NNC(=S)Nc1ccc(SC(F)F)cc1 | -2.65 | –
Cc1cc(-c2noc(COc3ccc(I)cc3)n2)c2ccccc2n1 | -15.1 | –

Reference: PubChem BioAssay AID1347428 (National Center for Advancing Translational Sciences (NCATS), 2020)
